# “And” between values parts separate entries of the source, which are not always exact repeats. Equal values may be shown once. The whole screen tested about 5,500 compounds, of which about 2,000 (36%) were called active. Roughly 18% stayed inconclusive and do not appear here. The list shows a part of the results. A number with no mark means an inactive call. No stated cut-off is given here; in the data, active means normalized growth mostly below about 0.91 (no sharp cut-off); inconclusive means no clear call, values can overlap the other calls; inactive means mostly above about 0.92.
# Assay: chemical genetic growth profiling, strain panel (AID 1159580);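 further: tested at 20 µM; growth read once vehicle control cultures reached saturation at 30 °C; 1 = growth at the plate median or of vehicle wells; lower values mean less growth of the strain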
# Details: S. cerevisiae deletion strains, growth OD
smiles,measurement,setting,value
CCCCCC1C(=O)CCC1CC(=O)OC (stereo not given),normalized growth,"locus YAL013W, strain DEP1, hits give low values",0.988
same,normalized growth,"locus YAL021C, strain ccr4, hits give low values",1.04
same,normalized growth,"locus YAL026C, strain drs2, hits give low values",0.988
same,normalized growth,"locus YAL030W, strain snc1, hits give low values",0.981
same,normalized growth,"locus YBL061C, strain skt5, hits give low values",0.984
same,normalized growth,"locus YBR009C, strain hhf1, hits give low values",0.972
same,normalized growth,"locus YBR021W, strain FUR4, hits give low values",0.921
same,normalized growth,"locus YBR023C, strain chs3, hits give low values",0.977
same,normalized growth,"locus YBR171W, strain sec66, hits give low values",0.96
same,normalized growth,"locus YBR229C, strain ROT2, hits give low values",0.991
same,normalized growth,"locus YBR231C, strain swc5, hits give low values",0.978
same,normalized growth,"locus YBR279W, strain paf1, hits give low values",0.986
same,normalized growth,"locus YCL011C, strain gbp2, hits give low values",0.988
same,normalized growth,"locus YCL016C, strain dcc1, hits give low values",0.979
same,normalized growth,"locus YCL029C, strain bik1, hits give low values",0.958
same,normalized growth,"locus YCL061C, strain MRC1, hits give low values",0.984
same,normalized growth,"locus YCL069W, strain vba3, hits give low values",0.986
same,normalized growth,"locus YCR088W, strain abp1, hits give low values",0.973
same,normalized growth,"locus YDL005C, strain med2, hits give low values",0.97
same,normalized growth,"locus YDL035C, strain GPR1, hits give low values",0.974
same,normalized growth,"locus YDL040C, strain nat1, hits give low values",0.981
same,normalized growth,"locus YDL074C, strain BRE1, hits give low values",0.992
same,normalized growth,"locus YDL101C, strain DUN1, hits give low values",1.01
same,normalized growth,"locus YDL134C, strain PPH21, hits give low values",1.01
same,normalized growth,"locus YDL185W, strain tfp1, hits give low values",0.931
same,normalized growth,"locus YDL192W, strain arf1, hits give low values",0.97
same,normalized growth,"locus YDR001C, strain nth1, hits give low values",0.984
same,normalized growth,"locus YDR069C, strain doa4, hits give low values",0.999
same,normalized growth,"locus YDR101C, strain arx1, hits give low values",0.96
same,normalized growth,"locus YDR137W, strain rgp1, hits give low values",0.996
same,normalized growth,"locus YDR150W, strain NUM1, hits give low values",0.975
same,normalized growth,"locus YDR159W, strain sac3, hits give low values",0.969
same,normalized growth,"locus YDR162C, strain NBP2, hits give low values",1.03
same,normalized growth,"locus YDR195W, strain ref2",0.991
same,normalized growth,"locus YDR297W, strain sur2, hits give low values",0.978
same,normalized growth,"locus YDR318W, strain mcm21, hits give low values",0.961
same,normalized growth,"locus YDR334W, strain swr1, hits give low values",0.986
same,normalized growth,"locus YDR335W, strain msn5, hits give low values",1.01
same,normalized growth,"locus YDR388W, hits give low values",0.954
same,normalized growth,"locus YDR392W, strain spt3, hits give low values",0.975
same,normalized growth,"locus YDR502C, strain sam2, hits give low values",0.996
same,normalized growth,"locus YEL003W, strain gim4, hits give low values",0.987
same,normalized growth,"locus YEL037C, strain rad23, hits give low values",0.984
same,normalized growth,"locus YEL061C, strain CIN8 (second series), hits give low values",0.989
same,normalized growth,"locus YEL061C, strain CIN8, hits give low values",0.991
same,normalized growth,"locus YER015W, strain faa2, hits give low values",0.98
same,normalized growth,"locus YER016W, strain bim1, hits give low values",0.986
same,normalized growth,"locus YER110C, hits give low values",0.898 (active)
same,normalized growth,"locus YER111C, strain swi4, hits give low values",0.982
same,normalized growth,"locus YER155C, strain BEM2 (second series), hits give low values",0.95
same,normalized growth,"locus YER155C, strain BEM2, hits give low values",0.952
same,normalized growth,"locus YER167W, strain BCK2, hits give low values",0.97
same,normalized growth,"locus YFR010W, strain ubp6, hits give low values",0.987
same,normalized growth,"locus YGL078C, strain dbp3, hits give low values",0.966
same,normalized growth,"locus YGL086W, strain mad1, hits give low values",1.01
same,normalized growth,"locus YGL167C, strain pmr1, hits give low values",0.96
same,normalized growth,"locus YGL173C, strain kem1, hits give low values",0.967
same,normalized growth,"locus YGL227W, strain vid30, hits give low values",0.963
same,normalized growth,"locus YGL240W, strain doc1, hits give low values",0.994
same,normalized growth,"locus YGL248W, strain PDE1, hits give low values",1.04
same,normalized growth,"locus YGL253W, strain hxk2, hits give low values",0.981
same,normalized growth,"locus YGR078C, strain PAC10, hits give low values",1.04
same,normalized growth,"locus YGR135W, strain pre9, hits give low values",0.963
same,normalized growth,"locus YGR229C, strain SMI1, hits give low values",1.02
same,normalized growth,"locus YGR252W, strain gcn5, hits give low values",1.1
same,normalized growth,"locus YHR013C, strain ard1, hits give low values",1
same,normalized growth,"locus YHR027C, strain rpn1, hits give low values",0.992
same,normalized growth,"locus YHR030C, strain SLT2, hits give low values",0.979 and 0.975
same,normalized growth,"locus YHR079C, strain IRE1 (second series), hits give low values",0.957
same,normalized growth,"locus YHR079C, strain IRE1, hits give low values",0.975
same,normalized growth,"locus YHR094C, strain hxt1, hits give low values",0.986
same,normalized growth,"locus YHR129C, strain ARP1, hits give low values",0.993
same,normalized growth,"locus YHR142W, strain chs7, hits give low values",0.987
same,normalized growth,"locus YHR200W, strain rpn10, hits give low values",0.981
same,normalized growth,"locus YIL066C, strain RNR3, hits give low values",1
same,normalized growth,"locus YIL073C, strain SPO22, hits give low values",0.952
same,normalized growth,"locus YIL125W, strain kgd1, hits give low values",0.961
same,normalized growth,"locus YIR030C, strain dcg1, hits give low values",0.948
same,normalized growth,"locus YJL092W, strain hpr5, hits give low values",0.975
same,normalized growth,"locus YJL095W, strain BCK1 (second series), hits give low values",0.983
same,normalized growth,"locus YJL095W, strain BCK1, hits give low values",1.06 and 0.982
same,normalized growth,"locus YJL115W, strain asf1, hits give low values",0.966
same,normalized growth,"locus YJL129C, strain trk1, hits give low values",1
same,normalized growth,"locus YJL134W, strain LCB3, hits give low values",0.967
same,normalized growth,"locus YJL154C, strain vps35, hits give low values",0.976
same,normalized growth,"locus YJL164C, strain tpk1, hits give low values",0.992
same,normalized growth,"locus YJL166W, strain qcr8, hits give low values",0.978
same,normalized growth,"locus YJL168C, strain set2, hits give low values",0.951
same,normalized growth,"locus YJL187C, strain SWE1 (second series), hits give low values",1.03
same,normalized growth,"locus YJL187C, strain SWE1, hits give low values",0.977
